Results as given in PubChem BioAssay (NCATS).
Unmarked numbers belong to inactive results. No rule for the calls is given here.
Potency is read from the fitted curve at half-maximal effect.

What follows are compounds tested on HIV-1 nucleocapsid protein NCp7 (binding to TG oligonucleotide) (assay: HIV Nucleocapsid (AID 346;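 also: potency is for inhibitors that block NC binding and lower polarization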)). Details: HIV-1 NC / fluorescein-TGTGTGTG probe, fluorescence polarization.
Method in brief: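 Fluorescence polarization readout: labelled TG4xF oligo (10 nM) with 100 nM nucleocapsid protein, high-salt (250mM NaCl) Hepes pH 7.5 buffer containing zinc and fresh reducing agents. Compounds added by pin tool; incubation 1 hr, room temperature.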
In the case of FC(F)(F)c1ccccc1-c1nc(N2CCOCC2)c2ccccc2n1, the Potency is reported as > 20 µM.
For COc1ccc(Oc2ncc3ncc(=O)n(Cc4cccc(OC)c4)c3n2)cc1, the Potency was > 20 µM.
For N#Cc1ccc(CN2CCC3(CC2)CCN(C(=O)c2cccc(F)c2)CC3)cc1, the Potency was > 20 µM.
In the case of CC(C)CN1CCCC2(CCN(C(=O)c3cccn3C)CC2)C1, the Potency is reported as > 20 µM.
For COc1cccc(Cn2c(=O)c(-c3cn(C)c4ccccc34)nc3cnc(N4CCOCC4)nc32)c1, the Potency was > 20 µM.
For COc1cccc(Cn2c(=O)c(-c3cccs3)nc3cnc(N4CCN(C)CC4)nc32)c1, the Potency was > 4 µM.
O=c1c(CCc2ccccc2)nc2cnc(N3CCNCC3)nc2n1C1CC1 was tested, and the Potency was > 20 µM.
O=c1cnc2cnc(Nc3ccccc3)nc2n1Cc1cccs1 was tested, and the Potency was > 20 µM.
COc1cccc(-c2cncnc2Nc2ccc(F)cc2)c1 was tested, and the Potency was > 20 µM.
With Cc1ccccc1-c1cc(N(C)Cc2ccco2)ncn1 the Potency was > 20 µM.
For Cn1c(=O)cnc2cnc(OCc3ccccc3)nc21, the Potency was > 20 µM.
In the case of COc1ccc2[nH]cc(CCNc3ccnc(-c4cccc(C#N)c4)n3)c2c1, the Potency is reported as > 20 µM.
COc1ccccc1CNc1ncncc1-c1ccoc1 was tested, and the Potency was > 20 µM.
CCNc1ncc2nc(-c3ccc(OC)cc3)c(=O)n(C)c2n1 was tested, and the Potency was > 20 µM.
Cc1noc(C)c1-c1ccc2ncnc(NCc3cccnc3)c2c1 was tested, and the Potency was > 20 µM.
With COc1ccc(-n2c(=O)cnc3cnc(Nc4ccccc4)nc32)cc1 the Potency was > 4 µM.
With c1ccc2c(NC3CC3)nc(-c3ccoc3)nc2c1 the Potency was > 20 µM.
CCNc1ncc2nc(-c3cccc(C#N)c3)c(=O)n(C)c2n1 was tested, and the Potency was > 20 µM.
For Cc1noc(C)c1-c1ccc2ncnc(NC3CC3)c2c1, the Potency was > 20 µM.
In the case of Cc1noc(C)c1C(=O)N1CCC2(CCN(C(=O)NC(C)C)CC2)CC1, the Potency is reported as > 20 µM.
CNc1cc(-c2ccccc2CN(C)C)ncn1 was tested, and the Potency was > 20 µM.
For COc1ncc2nc(-c3cccs3)c(=O)n(CCc3ccccc3)c2n1, the Potency was > 20 µM.
With Cc1noc(C)c1-c1cc(NCc2cccnc2)ncn1 the Potency was > 20 µM.
For COC(=O)N1CCC2(CC1)CCN(c1ccncc1)CC2, the Potency was > 20 µM.
For COc1ncc2ncc(=O)n(Cc3ccc(F)cc3)c2n1, the Potency was > 20 µM.
CN1CCN(c2ncnc3ccc(-c4cccnc4)cc23)CC1 was tested, and the Potency was > 20 µM.
For Cc1noc(C)c1C(=O)N1CCC[C@@]2(CCN(Cc3ccc(C#N)cc3)C2)C1, the Potency was > 20 µM.
For O=c1c(-c2cc(F)cc(F)c2)nc2cncnc2n1C1CC1, the Potency was > 20 µM.
COc1ccccc1CNc1cc(-c2ccccc2CN(C)C)ncn1 was tested, and the Potency was > 20 µM.
In the case of COc1cccc(-c2nc(NCCc3c[nH]c4ccc(OC)cc34)c3ccccc3n2)c1, the Potency is reported as > 20 µM.
COc1cccc(-c2cncnc2-n2ccnc2)c1 was tested, and the Potency was > 20 µM.
Cn1c(=O)c(-c2cccs2)nc2cnc(Oc3ccccc3)nc21 was tested, and the Potency was > 20 µM.
With c1cncc(-c2nc(-n3ccnc3)c3ccccc3n2)c1 the Potency was > 20 µM.
CS(=O)(=O)Nc1cccc(-c2nccc(-n3ccnc3)n2)c1 was tested, and the Potency was > 20 µM.
In the case of COc1ccc2[nH]cc(CCNc3ncncc3-c3ccoc3)c2c1, the Potency is reported as > 20 µM.
COc1ccc(Oc2ncc3nc(-c4cn(C)c5ccccc45)c(=O)n(C4CC4)c3n2)cc1 was tested, and the Potency was > 20 µM.
N#Cc1cccc(NC(=O)N2CC3(CCN(C(=O)c4ccco4)CC3)C2)c1 was tested, and the Potency was > 20 µM.
With COCCn1c(=O)c(-c2ccc(F)cc2)nc2cnc(Oc3ccc(OC)cc3)nc21 the Potency was > 20 µM.
With O=c1c(-c2cccs2)nc2cnc(N3CCNCC3)nc2n1C1CC1 the Potency was > 20 µM.
With COc1ccccc1-c1cncnc1NCc1cccnc1 the Potency was > 20 µM.
